In the library only some 3.9% were active in any assay of this set; here they are far more common.
CCHF vOTU inh – CCHFV vOTU protease inhibitors, primary screen, biochemical, Pep-AMC substrate, fluorescence; AID 651958, 2012; inhibition, % at 11.5 µM; 370,000 compounds, 0.55% hits; in the data active = inhibition above about 30%
BoNT F protease – BoNT/F light chain protease inhibitors, primary screen, biochemical, flow cytometry, MLPCN library; Multiplex microsphere protease cleavage assay; inhibition, % at 10 µM; 360,000 compounds, 0.22% hits; in the data active = inhibition above about 35%, passing the limit was not always enough; inconclusive = no clear call, values can overlap the other calls
Autofluor counter – flagged as autofluorescent in microsphere protease counterscreen; compound autofluorescence counterscreen, microsphere flow cytometry; hits give high values; fluorescence intensity (test concentration not listed); 360,000 compounds, 3.1% hits; AID 624483; in the data active = fluorescence intensity above about 16000; inconclusive = no clear call, values can overlap the other calls
BoNT-A LC inh2 – BoNT/A light chain protease inhibitors, primary screen, biochemical, flow cytometry, MLPCN library; multiplex microsphere protease substrate cleavage; 360,000 compounds, 0.17% hits; inhibition, % at 10 µM; in the data active = inhibition above about 30%; inconclusive = no clear call, values can overlap the other calls
SARS 3CLpro inh – SARS-CoV 3CLpro protease inhibitors, primary screen, biochemical, quenched FRET. Replicase polyprotein 1ab (Severe acute respiratory syndrome coronavirus), P0C6X7. recombinant SARS-CoV 3CLpro, quenched FRET peptide cleavage. inhibition, % at 6 µM. 290,000 compounds, 0.14% hits. AID 1706, 2009; in the data active = inhibition above about 12%
Anthrax LF prot – Bacillus anthracis LF protease inhibitors, primary screen, biochemical, multiplex microsphere, MLPCN library. inhibition, % at 10 µM. Lethal factor (Bacillus anthracis), P15917. 360,000 compounds, 0.12% hits. AID 588501, 2011. multiplex microsphere protease cleavage assay; in the data active = inhibition above about 30%; inconclusive = no clear call, values can overlap the other calls
Target sequence (P15917 whole entry, looked up): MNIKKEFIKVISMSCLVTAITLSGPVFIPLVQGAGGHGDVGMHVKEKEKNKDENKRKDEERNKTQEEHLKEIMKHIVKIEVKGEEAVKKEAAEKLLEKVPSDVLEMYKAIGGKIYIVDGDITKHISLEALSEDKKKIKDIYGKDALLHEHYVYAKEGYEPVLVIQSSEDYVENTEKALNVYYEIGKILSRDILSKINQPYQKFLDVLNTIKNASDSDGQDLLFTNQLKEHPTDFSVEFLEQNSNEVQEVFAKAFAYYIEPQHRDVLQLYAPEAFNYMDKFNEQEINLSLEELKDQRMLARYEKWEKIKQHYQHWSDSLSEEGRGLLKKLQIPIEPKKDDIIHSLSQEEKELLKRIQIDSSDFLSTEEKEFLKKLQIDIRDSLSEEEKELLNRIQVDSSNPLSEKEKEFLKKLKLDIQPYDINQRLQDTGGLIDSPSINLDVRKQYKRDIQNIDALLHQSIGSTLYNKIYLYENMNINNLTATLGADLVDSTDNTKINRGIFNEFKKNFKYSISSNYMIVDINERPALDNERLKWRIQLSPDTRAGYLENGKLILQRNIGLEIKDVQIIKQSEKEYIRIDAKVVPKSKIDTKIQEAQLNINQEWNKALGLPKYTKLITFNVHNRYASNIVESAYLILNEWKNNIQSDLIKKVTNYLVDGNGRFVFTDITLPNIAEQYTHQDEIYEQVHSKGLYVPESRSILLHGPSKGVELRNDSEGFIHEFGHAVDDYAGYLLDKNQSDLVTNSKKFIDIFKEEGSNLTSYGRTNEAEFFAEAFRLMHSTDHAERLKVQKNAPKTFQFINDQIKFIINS
BoNT-A LC CP2 – BoNT/A light chain protease inhibitors, confirmation, biochemical, flow cytometry, cherry pick 2. shares compounds with BoNT-A LC inh2. multiplex microsphere protease cleavage assay. inhibition, % at 10 µM. 150 compounds, 10% hits. AID 602325, 2012; in the data active = inhibition above about 24%
Anthrax LF CP2 – Bacillus anthracis LF protease inhibitors, confirmation, biochemical, multiplex microsphere; AID 602327, 2012; multiplex microsphere protease cleavage assay; inhibition, % at 10 µM; shares compounds with BoNT-A LC inh2; 150 compounds, 7% hits
BoNTF LC inh 2 – BoNT/F light chain protease inhibitors, confirmation, biochemical, flow cytometry, cherry pick 2; shares compounds with BoNT-A LC inh2; multiplex microsphere protease cleavage assay; inhibition, % at 10 µM; 150 compounds, 7% hits; AID 602336, 2012
Hits are given with their value; i = inactive; ? = inconclusive; nt = no result shown. Cut-off read from the data, not from the text of the source, unless noted: active = inhibition above about 25%; inactive = the rest.

SMILES	CCHF vOTU inh	BoNT F protease	Autofluor counter	BoNT-A LC inh2	SARS 3CLpro inh	Anthrax LF prot	BoNT-A LC CP2	Anthrax LF CP2	BoNTF LC inh 2
COCCNc1nc(N2CCCCC2)c2cnn(C)c2n1	i	i	i	i	i	i	nt	nt	nt
Cc1cc(C)c(S(=O)(=O)NCCn2c(C)cc3ccccc32)c(C)c1	i	i	i	42.5	i	i	i	i	i
COC(=O)c1sc(NC(=O)COc2ccccc2)nc1C	i	i	i	i	i	i	nt	nt	nt
COc1ccc(C(=O)OCC(=O)c2c[nH]c3ccccc23)cc1OC	i	i	i	36.9	nt	39.2	27.7	i	i
COc1ccc(NC(=O)C2CCN(C(=O)[C@@H]3Cc4ccccc4CN3C(=O)OC(C)(C)C)CC2)cc1	i	i	i	i	i	i	nt	nt	nt
COC(=O)C[C@@H]1CC[C@H]2[C@@H](COc3ccc(NC(=O)c4ccc(Cl)cc4)cc3C(=O)N2C)O1	i	nt	nt	nt	nt	nt	nt	nt	nt
Cc1cc2cc(CNC(=O)C3CCCC3)ccc2n1C	i	i	i	44.6	nt	i	i	i	i
CC(C)c1nc(=S)n(-c2ccccc2)[nH]1	i	i	i	i	i	i	nt	nt	nt
Cc1cc(C)c(S(=O)(=O)NCc2ccc3c(c2)cc(C)n3C)c(C)c1	i	i	i	78	i	i	i	i	i
CCNC(=O)CC1C(=O)N(c2ccc(C)cc2)C(=O)N1CCc1ccc(OC)c(OC)c1 (stereo not drawn)	i	i	i	i	i	i	nt	nt	nt
COc1ccc(-c2oc3c(OC)c(OC)c(OC)c(O)c3c(=O)c2OC)cc1OC	i	i	i	38.6	i	33.8	i	i	i
CCOC(=O)N1CCC(n2c(SCC(=O)NCc3ccccc3)nc3ccccc3c2=O)CC1	i	i	i	i	i	i	nt	nt	nt
Cc1cc(SCC(=O)Nc2ccccc2)nc(C)n1	i	i	i	i	i	i	nt	nt	nt
COc1cc(C(=O)OCC(=O)c2c[nH]c3ccccc23)ccc1OCC(=O)N1CCOCC1	i	i	i	i	i	i	nt	nt	nt
CCN(CC)c1ccc(C=NNC(=O)c2cc(-c3ccc(C)c(C)c3)n[nH]2)c(O)c1	i	nt	nt	nt	nt	nt	nt	nt	nt
COc1ccccc1Cc1c(-c2ccc(F)cc2)nc2cc(C)c(Br)c(C)n12	i	i	i	i	nt	i	24.7	i	i
COc1ccc(CCN2C(=O)CCC2(C)C(=O)NC2CCCC2)cc1OC (stereo not drawn)	i	i	i	i	i	i	nt	nt	nt
COc1ccc(OC)c(NS(=O)(=O)c2c(C)nc3sccn3c2=O)c1	i	i	i	i	i	i	nt	nt	nt
Cc1cc2cc(CNC(=O)c3ccc(Br)o3)ccc2[nH]1	i	i	i	66.7	nt	i	i	i	i
COc1ccc(Cl)cc1S(=O)(=O)N1CCCC(C(=O)NCc2ccncc2)C1 (stereo not drawn)	i	nt	nt	nt	i	nt	nt	nt	nt
COC(=O)Cc1c(C)c2ccc(OCc3nn[nH]n3)cc2oc1=O	i	i	i	i	i	i	nt	nt	nt
Cc1ccc(Oc2nn[nH]n2)cc1	i	i	i	i	i	i	nt	nt	nt
CCCc1cc(C(=O)Nc2cc(C)on2)no1	i	i	i	i	i	i	nt	nt	nt
Cc1cc2ccccc2n1CCNC(=O)C(C)C	i	i	i	80.1	i	59.5	29.2	34.0	i
Cc1cccc(C(=O)N[C@H](C(=O)Nc2ccc3c(c2)OCO3)C(C)C)c1	i	i	i	i	nt	i	nt	nt	nt
O=C1OC(c2cccs2)=N/C1=C/c1ccc(-c2cccc(C(=O)O)c2)o1	i	i	i	i	i	i	nt	nt	nt
